# Test results from ChEMBL document CHEMBL4513141, “CO-ADD screening of NIH (USA) - Clinical Collection” (2021).
# Measured potencies and affinities stand elsewhere.
# Experiments:
# [1] = tested on: Klebsiella pneumoniae; conditions: Concentration 20 uM; ASSAY_TEST Inhibition of Bacterial Growth; detection method Absorption (OD600); MEDIA CAMHB; plate type 384well; NBS; CORNING #3640; time 18 hr
# [2] = tested on: Candida albicans; conditions: 20 µM
# [3] = tested on: Cryptococcus neoformans; conditions: Concentration 20 uM; ASSAY_TEST Inhibition of Fungal Growth; detection method Resazurin; Absorption (OD600-OD570); plate type 384well; NBS; CORNING #3640
Compound,Inhibition [1] [%],Inhibition [2] [%],Inhibition [3] [%]
Cc1ncc([N+](=O)[O-])n1CC(C)O (stereo not drawn) [SECNIDAZOLE],8.29,1.89,0.36
Cc1nc2n(c(=O)c1CCN1CCC(c3noc4cc(F)ccc34)CC1)CCCC2 [RISPERIDONE],4.8,0.09,-0.58
CN1CCC(=C2c3ccccc3CC(=O)c3sccc32)CC1.O=C(O)/C=C/C(=O)O [KETOTIFEN FUMARATE],1.04,3.18,-3.16
Nc1nc(N)nc(-c2cc(Cl)ccc2Cl)n1.O=C(O)/C=C\C(=O)O [IRSOGLADINE MALEATE],5.85,2.42,-1.72
Nc1nnc(-c2cccc(Cl)c2Cl)c(N)n1 [LAMOTRIGINE],6.26,3.32,-2.92
CC(C(=O)O)c1cccc(C(=O)c2ccccc2)c1 (stereo not drawn) [KETOPROFEN],8.94,5.45,-5.87
CC1(C)S[C@@H]2[C@H](NC(=O)[C@H](N)c3ccc(O)cc3)C(=O)N2[C@H]1C(=O)O [AMOXICILLIN],10.29,9.25,-2.09
NNC(=O)c1ccncc1 [ISONIAZID],6.54,3.95,-3.6
CC(=O)OCC(=O)[C@@]1(O)CC[C@H]2[C@@H]3C[C@H](C)C4=CC(=O)C=C[C@]4(C)[C@H]3[C@@H](O)C[C@@]21C [METHYLPREDNISOLONE ACETATE],10.69,-0.69,-0.41
O=c1c(O[C@@H]2O[C@H](CO)[C@@H](O)[C@H](O)[C@H]2O)c(-c2ccc(O)c(O)c2)oc2cc(O)cc(O)c12 [ISOQUERCETIN],10.08,1.9,3.22
CNCC[C@H](Oc1cccc2ccccc12)c1cccs1.Cl [DULOXETINE HYDROCHLORIDE],5.49,3.07,-2.99
COc1ccc([C@@H]2Sc3ccccc3N(CCN(C)C)C(=O)[C@@H]2OC(C)=O)cc1.Cl [DILTIAZEM HYDROCHLORIDE],11.57,4.02,1.8
CN(C)CC[C@@H](c1ccc(Br)cc1)c1ccccn1.O=C(O)/C=C\C(=O)O [DEXBROMPHENIRAMINE MALEATE],-0.14,1.43,-3.8
Cc1c(C(=O)NN2CCCCC2)nn(-c2ccc(Cl)cc2Cl)c1-c1ccc(I)cc1,-0.74,7.4,-5.99
CN(Cc1cnc2nc(N)nc(N)c2n1)c1ccc(C(=O)N[C@@H](CCC(=O)O)C(=O)O)cc1.O,9.2,12.2,-1.89
CC(C)c1ccc2oc3nc(N)c(C(=O)O)cc3c(=O)c2c1 [AMLEXANOX],7.43,8.26,-1.01
